This is a sample that favours compounds with a hit; in the whole collection about 5.7% have one here.
FAS-TE inh: FAS thioesterase (human) inhibition | P49327 | recombinant FAS-TE, OMFH fluorogenic substrate, fluorescence endpoint | inhibition, % at 15 µM | 0.67% of 360,000 active;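 active = compounds whose normalised, plate-corrected inhibition of enzyme fluorescence in the single-dose primary screen is 50% or more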;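 also: 0% = DMSO with enzyme and 100% = substrate without enzyme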
MPTP block: permeability transition pore inhibition. isolated mouse mitochondria, Ca2+ swelling absorbance, 30 min. inhibition, % at 10 µM. 1.4% of 360,000 active;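 active = inhibition of 50% or more, scaled per plate between neutral and stimulator controls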;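 also: 0% = DMSO wells given calcium and 100% = 1 mM EGTA wells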
rCAG RNA binder: molecules binding r(CAG) RNA repeats. r(CAG) RNA repeat, TO-PRO-1 dye displacement fluorescence. inhibition, % at 3 µM. 1.3% of 370,000 active;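 active = inhibition above the plate cutoff, the mean of all test compounds on that plate plus 3 SD, cut at about 35% in these data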;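 also: 0% = DMSO alone and 100% = 100 µM mitoxantrone as full dye displacement; higher means more dye released from RNA so lower well fluorescence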
NR3A LBD binder: modulates the human NR3A ligand-binding domain | NR3A LBD differential scanning fluorimetry, Tm shift; 0% = protein alone, 100% = glycine-bound protein | 2.5% of 340,000 active | AID 1259313 | Tm shift relative to glycine control, % at 25 µM;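 active = melting temperature shift of at least 10% of the positive control shift, at one fixed dose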
Myeloid diff 2: promotes myeloid progenitor differentiation. 1% of 360,000 active. ER-HoxA9 myeloid progenitors, lysozyme-GFP differentiation, flow cytometry. calls only at 10 µM;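 active = normalized GFP-positive differentiation at or above the plate's own cutoff, the solvent-only control mean plus 3 SD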;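 also: cells exposed to compound for four days before flow analysis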
FAS-TE conf: confirmation of human fatty acid synthase thioesterase inhibitors. 45% of 2,300 active. inhibition, % at 15 µM. recombinant FAS-TE, OMFH fluorogenic substrate, fluorescence. AID 624325. shares compounds with FAS-TE inh;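 active = compounds inhibiting the enzyme by at least 50% at 15 µM in any one of the replicates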;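 also: 0% = enzyme with DMSO only and 100% = wells lacking enzyme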
* marks the source's active call; other numbers are inactive results; i = inactive; ? = inconclusive; nt = no result shown.

SMILES	FAS-TE inh	MPTP block	rCAG RNA binder	NR3A LBD binder	Myeloid diff 2	FAS-TE conf
O=[N+]([O-])c1cc(-c2csc(NCCc3nc4cc(C(F)(F)F)ccc4n3CCCO)n2)ccc1Cl	81*	0	23	17*	i	70*
CCn1ccc(C(=O)NCc2ccc3c(c2)OCO3)n1	-4	0	0	2	i	nt
Cc1sc(NC(=O)c2ccco2)c(C(Nc2ccccn2)c2ccccc2)c1C (stereo not drawn)	60*	1	2	-3	i	15
CN(C)S(=O)(=O)c1ccc(N2C(=O)CC2(/C=C/c2ccccc2)C(=O)NC2CCCC2)cc1 (stereo not drawn)	60*	-1	-1	-2	i	29
Cc1ccc(Nc2c([N+](=O)[O-])c(=O)oc3ccccc23)cc1	5	-2	6	-3	i	nt
C#CCN(C[C@H]1[C@H](OC(=O)NCc2ccccc2F)[C@H](OC(=O)NCc2ccccc2F)C[C@H]2C(=O)N(c3ccccc3)C(=O)[C@@H]12)S(=O)(=O)c1ccc(C)cc1	54*	3	19	nt	i	11
CC1(C)CC(=O)C=C(c2ccc(COC(=O)c3ccc(Br)cc3)cc2)C1=O	nt	nt	3	nt	nt	nt
CCCCCCCCN1C(=O)[C@@H](CC(=O)NCC2CCCCC2)C[C@@]2(C(=O)OC)C1=C[C@H](COCc1ccccc1)O[C@@H]2C	nt	nt	11	nt	nt	nt
COc1cc(NC(=S)N2CCC(C(O)(c3ccccc3)c3ccccc3)CC2)cc(OC)c1	53*	6	3	7	i	32
O=C(NCCC(=O)N(CCc1ccccc1)Cc1ccccc1)c1ccc([N+](=O)[O-])cc1	61*	0	-7	-1	i	42*
CN(C)CCN(Cc1ccccc1)C(c1cc2ccccc2o1)c1nnnn1C(C)(C)C (stereo not drawn)	-12	-1	6	nt	i	nt
CCOC1=C2[C@H](c3ccc(CC)cc3)N(S(=O)(=O)c3ccc(C)cc3)C[C@H]2C(C#N)(C#N)C(C#N)(C#N)C1	80*	-11	22	nt	i	11
O=C1c2ccc(Cl)cc2S(=O)(=O)c2cccc(C(=O)N3CCC(Cc4ccccc4)CC3)c21	84*	0	2	-6	i	27
Cc1nnc(Sc2cc(NCCO)c([N+](=O)[O-])c3nonc23)s1	65*	11	3	-2	i	64*
O=C(CCNC(=O)c1ccc([N+](=O)[O-])cc1)NCc1ccccc1	60*	-1	0	-1	i	72*
Cc1ccc(-n2[nH]c(C)c(C=Nc3ccc4[nH]c(=O)[nH]c4c3)c2=O)cc1	-34	-1	7	-17	i	nt
CC(=O)c1c(C)[nH]c(C(=O)NNC(=O)COc2ccc(Cl)cc2C)c1C	12	-1	7	-2	i	nt
CCn1cc([N+](=O)[O-])c(C(=O)N2N=C(c3ccccc3)CC2c2ccc([N+](=O)[O-])cc2)n1 (stereo not drawn)	63*	3	2	-4	i	47*
CC(CCc1ccco1)NC(=O)c1cccc2c1C(=O)N(C1CCCCC1)C2 (stereo not drawn)	63*	5	-3	1	i	9
O=C(C(=O)N1CCN(S(=O)(=O)c2ccc(F)cc2)CC1)c1cccc(C(F)(F)F)c1	nt	nt	-2	nt	nt	nt
COc1cc(OC)cc(N(C(=O)c2ccco2)C(C(=O)NC2CCCC2)c2ccc(N3CCOCC3)cc2)c1 (stereo not drawn)	10	-1	2	-4	i	nt
CC[C@@H](CCCc1ccc(OC)cc1)CCC(=O)N(c1ccccc1)c1ccccc1	nt	nt	5	nt	nt	nt
C[C@H](NC(=O)C1CCN(S(=O)(=O)c2ccccc2)CC1)C(=O)NCc1ccc(Cl)c(Cl)c1	52*	1	0	-2	i	46*
N#Cc1c(N)[nH]c(C(=O)c2ccccc2)c1-c1ccc(Cl)cc1	67*	2	10	nt	i	60*
O=[N+]([O-])c1c(Nc2cccc(O)c2)cc(Cl)c2nonc12	78*	-1	9	-4	?	50*
CC(C)(C)C(=O)N1CCC[C@]2(CC[C@H](CCC#N)O2)C1	nt	nt	2	nt	nt	nt

Screening results: PubChem BioAssay, several laboratories
